Screens from PubChem.
Most compounds without a hit are left out; they make up all but 5.7% or so of the library.
DAX1 inh-1: DAX1 (NR0B1) inhibition, primary screen | HEK293T StAR-luciferase reporter, SF-1/DAX-1 repression relief | inhibition, % at 6.8 µM | 1.1% of 370,000 active;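 active = inhibition above the mean over all tested compounds plus 3 SD, cut at about 3.6% in these data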;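 also: higher inhibition means more luminescence from relief of DAX-1 repression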
hcDAF-12 act: activators of H. contortus DAF-12 nuclear receptor. HEK293 hcDAF-12 lit1-tk-luc reporter, luminescence; 0% DMSO, 100% Δ7-dafachronic acid. activation, % at 6.8 µM. 1.4% of 370,000 active;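 active = activation above the mean of all tested compounds plus 3 SD, cut at about 5.5% in these data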
hgDAF12 agonist: activates the H. glycines DAF-12 receptor ligand-binding domain; HEK293 GAL4-hgDAF12 UAS-luciferase reporter, agonist luminescence; normalized to butyrate control; activation, % at 6.8 µM; 1.8% of 370,000 active;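 active = activation above a cutoff set at the mean of all screened compounds plus 3 SD, cut at about 10% in these data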
AHR activator: activates the human aryl hydrocarbon receptor; P35869; AHR-responsive luciferase reporter cells, luminescence; activation, % at 5 µM; 2.5% of 320,000 active; AID 2796; in the data active = activation above about 47%
ssDAF12 agonist: activates DAF-12 receptor from parasite S. stercoralis; 1% of 370,000 active; activation, % at 6.8 µM; HEK293 ssDAF-12/GRIP1 lit1-tk-luc reporter, luminescence; % of 3 µM dafachronic acid response;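 active = activation above the mean over all tested compounds plus 3 SD, cut at about 0.9% in these data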
DAX1 inh-2: NR0B1 (DAX1) inhibition | P51843 | AID 504766 | HEK293 Gal4-DAX1 luciferase reporter, luminescence | 0.99% of 340,000 active | inhibition, % at 6.75 µM;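 active = inhibition above the mean over all tested compounds plus 3 SD, cut at about 4.2% in these data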;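 also: inhibition shows as a rise in luminescence from relieved DAX1 repression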
Target sequence (P51843 207-470 limits assumed): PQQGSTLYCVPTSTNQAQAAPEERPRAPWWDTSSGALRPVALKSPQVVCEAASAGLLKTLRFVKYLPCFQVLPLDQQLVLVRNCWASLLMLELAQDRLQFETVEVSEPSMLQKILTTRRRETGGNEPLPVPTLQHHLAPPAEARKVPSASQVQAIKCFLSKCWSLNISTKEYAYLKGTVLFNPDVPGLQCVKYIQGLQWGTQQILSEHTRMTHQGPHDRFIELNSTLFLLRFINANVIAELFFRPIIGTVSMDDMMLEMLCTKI
Large screens that a line does not name were inactive.

CCOC(=O)c1[nH]c2c(c1C)C(=O)CC(c1ccco1)C2 (stereo not drawn)	DAX1 inh-1 7.0
Cc1sc2nc(CN3CCCC3)nc(N3CCN(S(=O)(=O)c4cccs4)CC3)c2c1C	DAX1 inh-2 4.7
C=C(C)CSc1cc(C)nc2c(-c3ccccc3)c(C)nn12	none
O=C(Nc1ccc(Cl)c(Cl)c1)Nc1ccccc1C(=O)O	DAX1 inh-1 4.1
O=C(/C=C/c1c(Cl)nc2ccccn12)N1CCCCC1	AHR activator 59
CCCCN1CC(=O)N2[C@H]3c4ccc(OC)cc4OC[C@@H]3[C@H](c3ccccc3)[C@]2(C)C1=O	none
Cc1cccc(C)c1NC(=S)NC(C)(C)CO	none
C=C(C)C(O)COc1c2occc2c(OC)c2ccc(=O)oc12 (stereo not drawn)	AHR activator 54.6
O=C1C=C(c2ccccc2)CC(c2ccc(F)cc2)C1 (stereo not drawn)	none
Oc1ccc(-c2csc(Nc3ncccn3)n2)cc1O	none (no result: AHR activator)
CN1CCN(NC(=O)c2cc(S(=O)(=O)Nc3ccc(Cl)cc3)ccc2Cl)CC1	none
COc1ccc(C2CC(c3cccs3)=NN2C(=O)CN2CCCCC2)cc1 (stereo not drawn)	ssDAF12 agonist 3.1 (no result: DAX1 inh-2)
COC(=O)c1c(C)oc2ccc(OC(=O)N3CCOCC3)cc12	none
COc1ccccc1-c1cc2nc(C)cc(C)n2n1	AHR activator 49 (no result: DAX1 inh-2)
Nc1c(C(=O)Nc2ccc(F)cc2)sc2nc(-c3ccco3)ccc12	AHR activator 72.2
Cc1ccc(CS(=O)Cc2ccc(C(=O)NC3CCCCC3)o2)cc1 (stereo not drawn)	none
O=C(COc1ccccc1F)NNC(=O)c1cccc(-n2cccc2)c1	hcDAF-12 act 6.3
O=C(Nc1ccccc1)N1CCC(=S)Nc2ccccc21	none
O=C(NNC1=Nc2ccccc2SC1)c1cccc([N+](=O)[O-])c1	AHR activator 49 (no result: DAX1 inh-2)
N=c1c(S(=O)(=O)c2ccc(F)cc2)cc2c(=O)n3ccccc3nc2n1CC1CCCO1 (stereo not drawn)	none
CC(C)C[C@H]1CN(CCCC[C@H]2CNC(=O)C(=O)N2CCc2ccccc2)C(=O)C(=O)N1CCc1ccccc1	none (no result: AHR activator, DAX1 inh-2)
COc1ccc(CNC(=O)Cn2cc3c(n2)CCCCC3)cc1	DAX1 inh-2 5.7
CCOC(=O)C1CCN(C(=O)c2cc3cc(Cl)ccc3[nH]2)CC1	hcDAF-12 act 6.5
Cc1cccc(-n2c(=O)[nH]c3c(C(N)=O)nc(C(C)C)nc32)c1	AHR activator 53
OC(CNCc1ccccc1)c1ccccc1 (stereo not drawn)	DAX1 inh-2 4.5
COc1cc(NC(=O)C2CCCCC2)c(OC)cc1NC(=O)c1ccco1	none
O=C(Nc1cccc2ccccc12)N1CCCN(c2c(Cl)cncc2Cl)CC1	none
Cn1c(SCC(=O)Nc2ccccc2)nc2c([nH]c3ccccc32)c1=O	AHR activator 53.5
CN(C)c1nc2ncn(Cc3ccccc3)c2c(=O)[nH]1	none
O=C(CSc1ccc(C(F)(F)F)cc1[N+](=O)[O-])Nc1ccccc1	AHR activator 48.0
O=C(N/N=C/c1cccc(C(F)(F)F)c1)c1ccccc1O	none
CN(C)/C=C(\C#N)C(=O)Nc1ccc(F)cc1	none
O=C(Cn1cnc2ccccc2c1=O)NNC(=O)c1ccccc1	none (no result: DAX1 inh-2)
O=C(O)c1ccc(N/N=C/c2ccc(OC(=O)c3cccc(Cl)c3)cc2)cc1	none
Cn1c(=O)c2c(SCc3cccnc3)nc(C3CC3)nc2n(C)c1=O	AHR activator 75
Nc1ccc(S(=O)(=O)NC2=NCCCCC2)cc1N	none
Nn1c(SCC(=O)N2CCOCC2)nnc1C1CC1	none
O=C(O)CCS(=O)(=O)Cc1ccccc1Cl	none
Cc1ccc(N=CNc2ccc(C)cc2C)c(C)c1	ssDAF12 agonist 1.8 (no result: DAX1 inh-2)
COC(=O)c1c(-c2ccccc2)noc1-c1ccccc1	AHR activator 53 (no result: DAX1 inh-2)
CSc1ccccc1NC(=O)c1cnc2scc(C)n2c1=O	AHR activator 65
CCCCc1cc(=O)oc2cc(C)cc(OCC(=O)Nc3cccnc3)c12	AHR activator 51.2
